What all share (test): PBM; 200 nM protein, PBS
Settings in all cases: dsDNA, one strand shown

Experiment [1] deals with HOXC9 (Homo sapiens, UniProt P31274 178-260, K195R).
Experiment [2] has as its target PRRX1 (Homo sapiens, UniProt P54821 80-166, F113S).
Experiment [3] deals with ALX4 (Homo sapiens, UniProt Q9H161 200-286, Q225E).
Experiment [4] addresses HOXC10 (Homo sapiens, UniProt Q9NYD6 254-340, K271E).
In experiment [5] the target is ALX3 (Homo sapiens, UniProt O95076 139-225, L168Q).
Chain of ALX3 (Homo sapiens, UniProt O95076 139-225, L168Q) (O95076 139-225 L168Q): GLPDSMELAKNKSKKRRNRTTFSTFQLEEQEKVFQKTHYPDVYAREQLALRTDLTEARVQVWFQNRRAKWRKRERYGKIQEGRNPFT
Experiment [6] concerns the target ALX3 (Homo sapiens, UniProt O95076 139-225, L168V).
Experiment [7] addresses HOXA7 (Homo sapiens, UniProt P31268 116-202).
Experiment [8] has as its target HOXC9 (Homo sapiens, UniProt P31274 178-260).
Experiment [9] has as its target HOXC9 (Homo sapiens, UniProt P31274 178-260, R193K).
Experiment [10] deals with HOXC9 (Homo sapiens, UniProt P31274 178-260, R222W).
Chain of HOXC9 (Homo sapiens, UniProt P31274 178-260, R222W) (P31274 178-260 R222W): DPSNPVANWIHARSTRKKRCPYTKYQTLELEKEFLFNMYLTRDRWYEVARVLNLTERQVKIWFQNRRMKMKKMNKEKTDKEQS
Experiment [11] concerns the target HOXA7 (Homo sapiens, UniProt P31268 116-202, W177C).
Experiment [12] has as its target NKX3-2 (Homo sapiens, UniProt P78367 192-278, P234S).
Experiment [13] addresses NKX3-2 (Homo sapiens, UniProt P78367 192-278).
Experiment [14] addresses ALX4 (Homo sapiens, UniProt Q9H161 200-286).
Experiment [15] deals with T1, PAX4 (Homo sapiens, UniProt O43316 9-242, R200K).
T1 sequence: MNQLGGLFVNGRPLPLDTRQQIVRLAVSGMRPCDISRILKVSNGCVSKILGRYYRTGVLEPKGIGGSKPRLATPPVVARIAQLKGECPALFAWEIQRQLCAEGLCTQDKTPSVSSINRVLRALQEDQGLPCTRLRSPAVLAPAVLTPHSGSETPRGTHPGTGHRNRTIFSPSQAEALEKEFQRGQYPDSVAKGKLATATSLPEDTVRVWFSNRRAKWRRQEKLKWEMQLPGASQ

The target in experiment [16] is T2, PAX4 (Homo sapiens, UniProt O43316 9-242).
T2 sequence: T1 sequence with K192R

Experiment [17] has as its target ALX1 (Homo sapiens, UniProt Q15699 118-204, L144V).
Experiment [18] has as its target ALX3 (Homo sapiens, UniProt O95076 139-225, N203Q).
For experiment [19], the target named is T3, PAX4 (Homo sapiens, UniProt O43316 9-242, R200Q).
T3 sequence: T1 sequence with K192Q

The target of experiment [20] is ALX1 (Homo sapiens, UniProt Q15699 118-204, L144R).
Chain of ALX1 (Homo sapiens, UniProt Q15699 118-204, L144R) (Q15699 118-204 L144R): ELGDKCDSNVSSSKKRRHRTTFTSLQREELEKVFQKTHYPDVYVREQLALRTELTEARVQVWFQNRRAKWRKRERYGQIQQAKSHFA
In experiment [21] the target is T4, PAX4 (Homo sapiens, UniProt O43316 9-242, F177V).
T4 sequence: T1 sequence with F169V, K192R

Experiment [22] deals with ALX3 (Homo sapiens, UniProt O95076 139-225).
Chain of ALX3 (Homo sapiens, UniProt O95076 139-225) (O95076 139-225): as the sequence (O95076 139-225 L168Q) above, with Q30L counted along it
For experiment [23], the target named is T5, PAX4 (Homo sapiens, UniProt O43316 9-242, F177Y).
T5 sequence: T1 sequence with F169Y, K192R

Experiment [24] has as its target PROP1 (Homo sapiens, UniProt O75360 56-141).
The target in experiment [25] is PROP1 (Homo sapiens, UniProt O75360 56-141, R99H).
Chain of PROP1 (Homo sapiens, UniProt O75360 56-141, R99H) (O75360 56-141 R99H): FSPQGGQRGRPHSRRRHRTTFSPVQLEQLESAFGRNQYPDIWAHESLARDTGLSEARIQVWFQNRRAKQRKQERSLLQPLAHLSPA
Experiment [26] concerns the target PROP1 (Homo sapiens, UniProt O75360 56-141, F88S).
Experiment [27] deals with T6, PAX4 (Homo sapiens, UniProt O43316 9-242, R227W).
T6 sequence: T1 sequence with K192R, R219W

Experiment [28] has as its target ALX3 (Homo sapiens, UniProt O95076 139-225, N203S).
Experiment [29] has as its target PRRX1 (Homo sapiens, UniProt P54821 80-166).
The target of experiment [30] is HOXC10 (Homo sapiens, UniProt Q9NYD6 254-340).
Chain of HOXC10 (Homo sapiens, UniProt Q9NYD6 254-340) (Q9NYD6 254-340): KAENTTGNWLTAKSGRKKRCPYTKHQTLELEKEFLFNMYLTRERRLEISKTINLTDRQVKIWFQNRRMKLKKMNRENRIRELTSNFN
Experiment [31] concerns the target HOXD13 (Homo sapiens, UniProt P35453 263-343, T313R).
Experiment [32] deals with HOXD13 (Homo sapiens, UniProt P35453 263-343).
Chain of HOXD13 (Homo sapiens, UniProt P35453 263-343) (P35453 263-343): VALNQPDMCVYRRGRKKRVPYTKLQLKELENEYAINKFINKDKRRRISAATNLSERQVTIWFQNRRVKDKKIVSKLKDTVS
Experiment [33] deals with HOXD13 (Homo sapiens, UniProt P35453 263-343, T313A).
Chain of HOXD13 (Homo sapiens, UniProt P35453 263-343, T313A) (P35453 263-343 T313A): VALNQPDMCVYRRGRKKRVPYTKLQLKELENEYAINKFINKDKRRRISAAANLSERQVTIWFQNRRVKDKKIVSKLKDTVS
Experiment [34] deals with HOXA4 (Homo sapiens, UniProt Q00056 201-287, W262R).
Chain of HOXA4 (Homo sapiens, UniProt Q00056 201-287, W262R) (Q00056 201-287 W262R): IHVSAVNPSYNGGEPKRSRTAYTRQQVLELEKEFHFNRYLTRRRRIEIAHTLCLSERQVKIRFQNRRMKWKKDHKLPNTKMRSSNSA
The target in experiment [35] is HOXA4 (Homo sapiens, UniProt Q00056 201-287).
Chain of HOXA4 (Homo sapiens, UniProt Q00056 201-287) (Q00056 201-287): as the sequence (Q00056 201-287 W262R) above, with R62W counted along it
The target in experiment [36] is HOXA4 (Homo sapiens, UniProt Q00056 201-287, W262F).
Chain of HOXA4 (Homo sapiens, UniProt Q00056 201-287, W262F) (Q00056 201-287 W262F): as the sequence (Q00056 201-287 W262R) above, with R62F counted along it
Experiment [37] deals with HOXB6 (Homo sapiens, UniProt P17509 132-218, K202E).
Chain of HOXB6 (Homo sapiens, UniProt P17509 132-218, K202E) (P17509 132-218 K202E): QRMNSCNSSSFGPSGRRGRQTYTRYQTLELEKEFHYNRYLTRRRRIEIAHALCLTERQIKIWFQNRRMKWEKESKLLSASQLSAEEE
The target of experiment [38] is HOXB6 (Homo sapiens, UniProt P17509 132-218).
Chain of HOXB6 (Homo sapiens, UniProt P17509 132-218) (P17509 132-218): as the sequence (P17509 132-218 K202E) above, with E71K counted along it

Substitutions are numbered along the chain they refer to.

Chain of HOXC9 (Homo sapiens, UniProt P31274 178-260, K195R) (P31274 178-260 K195R): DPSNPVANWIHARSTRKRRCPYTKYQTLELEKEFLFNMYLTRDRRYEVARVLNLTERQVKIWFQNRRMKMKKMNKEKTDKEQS
Chain of HOXC9 (Homo sapiens, UniProt P31274 178-260) (P31274 178-260): as the sequence (P31274 178-260 R222W) above, with W45R counted along it
Chain of HOXC9 (Homo sapiens, UniProt P31274 178-260, R193K) (P31274 178-260 R193K): as the sequence (P31274 178-260 R222W) above, with R16K, W45R counted along it
Chain of HOXC10 (Homo sapiens, UniProt Q9NYD6 254-340, K271E) (Q9NYD6 254-340 K271E): as the sequence (Q9NYD6 254-340) above, with K18E counted along it
Chain of ALX3 (Homo sapiens, UniProt O95076 139-225, N203Q) (O95076 139-225 N203Q): as the sequence (O95076 139-225 L168Q) above, with Q30L, N65Q counted along it
Chain of ALX3 (Homo sapiens, UniProt O95076 139-225, N203S) (O95076 139-225 N203S): as the sequence (O95076 139-225 L168Q) above, with Q30L, N65S counted along it
Chain of PRRX1 (Homo sapiens, UniProt P54821 80-166, F113S) (P54821 80-166 F113S): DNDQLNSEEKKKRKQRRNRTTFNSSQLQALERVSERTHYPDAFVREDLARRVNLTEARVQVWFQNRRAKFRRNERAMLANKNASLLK
Chain of ALX3 (Homo sapiens, UniProt O95076 139-225, L168V) (O95076 139-225 L168V): as the sequence (O95076 139-225 L168Q) above, with Q30V counted along it
Chain of ALX4 (Homo sapiens, UniProt Q9H161 200-286, Q225E) (Q9H161 200-286 Q225E): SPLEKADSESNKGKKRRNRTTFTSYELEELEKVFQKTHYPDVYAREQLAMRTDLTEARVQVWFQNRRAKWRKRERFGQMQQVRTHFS
Chain of HOXD13 (Homo sapiens, UniProt P35453 263-343, T313R) (P35453 263-343 T313R): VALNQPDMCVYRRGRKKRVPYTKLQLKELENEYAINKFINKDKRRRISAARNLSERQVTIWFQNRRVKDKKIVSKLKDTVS
Chain of PROP1 (Homo sapiens, UniProt O75360 56-141, F88S) (O75360 56-141 F88S): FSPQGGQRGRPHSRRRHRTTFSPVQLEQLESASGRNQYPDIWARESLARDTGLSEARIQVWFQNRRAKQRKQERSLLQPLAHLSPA
Chain of ALX4 (Homo sapiens, UniProt Q9H161 200-286) (Q9H161 200-286): as the sequence (Q9H161 200-286 Q225E) above, with E26Q counted along it
Chain of HOXA7 (Homo sapiens, UniProt P31268 116-202) (P31268 116-202): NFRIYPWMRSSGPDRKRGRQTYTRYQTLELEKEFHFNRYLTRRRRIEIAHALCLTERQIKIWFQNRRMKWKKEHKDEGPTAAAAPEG
Chain of HOXA7 (Homo sapiens, UniProt P31268 116-202, W177C) (P31268 116-202 W177C): as the sequence (P31268 116-202) above, with W62C counted along it
Chain of NKX3-2 (Homo sapiens, UniProt P78367 192-278) (P78367 192-278): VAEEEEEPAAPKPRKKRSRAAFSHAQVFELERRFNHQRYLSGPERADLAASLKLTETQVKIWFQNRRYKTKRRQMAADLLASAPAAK
Chain of PROP1 (Homo sapiens, UniProt O75360 56-141) (O75360 56-141): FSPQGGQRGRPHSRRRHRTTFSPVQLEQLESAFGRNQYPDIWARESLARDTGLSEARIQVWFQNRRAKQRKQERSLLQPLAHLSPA
Chain of ALX1 (Homo sapiens, UniProt Q15699 118-204, L144V) (Q15699 118-204 L144V): as the sequence (Q15699 118-204 L144R) above, with R27V counted along it
Chain of PRRX1 (Homo sapiens, UniProt P54821 80-166) (P54821 80-166): as the sequence (P54821 80-166 F113S) above, with S34F counted along it
Chain of NKX3-2 (Homo sapiens, UniProt P78367 192-278, P234S) (P78367 192-278 P234S): as the sequence (P78367 192-278) above, with P43S counted along it

As for AATTAAAA, the binding signal in experiment [1] is 12.5 upbm affinity estimate (log intensity, higher = more binding, comparable within an allelic series); in [2] it was 11.2 upbm affinity estimate (log intensity, higher = more binding, comparable within an allelic series); in experiment [3], 12.8 upbm affinity estimate (log intensity, higher = more binding, comparable within an allelic series); in [4], 11.8 upbm affinity estimate (log intensity, higher = more binding, comparable within an allelic series); in [5], 10.3 upbm affinity estimate (log intensity, higher = more binding, comparable within an allelic series); in experiment [6] it was 9.86 upbm affinity estimate (log intensity, higher = more binding, comparable within an allelic series).
With CAAGCTCG, the binding signal was 9.46 upbm affinity estimate (log intensity, higher = more binding, comparable within an allelic series) in experiment [1]; 8.21 upbm affinity estimate (log intensity, higher = more binding, comparable within an allelic series) in experiment [7]; 9.49 upbm affinity estimate (log intensity, higher = more binding, comparable within an allelic series) in experiment [8]; 9.44 upbm affinity estimate (log intensity, higher = more binding, comparable within an allelic series) in experiment [9]; 9.62 upbm affinity estimate (log intensity, higher = more binding, comparable within an allelic series) in experiment [10]; 8.29 upbm affinity estimate (log intensity, higher = more binding, comparable within an allelic series) in experiment [11]. Also, the binding signal in experiment [12] was 10.3 upbm affinity estimate (log intensity, higher = more binding, comparable within an allelic series); in [13], 10.3 upbm affinity estimate (log intensity, higher = more binding, comparable within an allelic series).
Turning to TAATTTAA, the binding signal was 12.2 upbm affinity estimate (log intensity, higher = more binding, comparable within an allelic series) in experiment [1]; 13.7 upbm affinity estimate (log intensity, higher = more binding, comparable within an allelic series) in [14]; 11.7 upbm affinity estimate (log intensity, higher = more binding, comparable within an allelic series) in experiment [15]; 11.2 upbm affinity estimate (log intensity, higher = more binding, comparable within an allelic series) in experiment [2]; 12.2 upbm affinity estimate (log intensity, higher = more binding, comparable within an allelic series) in experiment [16]; 12.7 upbm affinity estimate (log intensity, higher = more binding, comparable within an allelic series) in [3]. For the same sequence, the binding signal in experiment [8] was 12.2 upbm affinity estimate (log intensity, higher = more binding, comparable within an allelic series); in experiment [17] it was 11.4 upbm affinity estimate (log intensity, higher = more binding, comparable within an allelic series); in [18], 8.49 upbm affinity estimate (log intensity, higher = more binding, comparable within an allelic series); in [19] it was 11.9 upbm affinity estimate (log intensity, higher = more binding, comparable within an allelic series); in experiment [9] it was 12.2 upbm affinity estimate (log intensity, higher = more binding, comparable within an allelic series); in experiment [20], 11.1 upbm affinity estimate (log intensity, higher = more binding, comparable within an allelic series). The binding signal is 10.6 upbm affinity estimate (log intensity, higher = more binding, comparable within an allelic series) in experiment [21]; 12.4 upbm affinity estimate (log intensity, higher = more binding, comparable within an allelic series) in experiment [22]; 11 upbm affinity estimate (log intensity, higher = more binding, comparable within an allelic series) in [23]; 11 upbm affinity estimate (log intensity, higher = more binding, comparable within an allelic series) in [24]; 10.6 upbm affinity estimate (log intensity, higher = more binding, comparable within an allelic series) in experiment [25]; 10.2 upbm affinity estimate (log intensity, higher = more binding, comparable within an allelic series) in [5]. The binding signal was 10.9 upbm affinity estimate (log intensity, higher = more binding, comparable within an allelic series) in experiment [10]; 9.7 upbm affinity estimate (log intensity, higher = more binding, comparable within an allelic series) in [6]; 7.76 upbm affinity estimate (log intensity, higher = more binding, comparable within an allelic series) in [26]; 10.9 upbm affinity estimate (log intensity, higher = more binding, comparable within an allelic series) in experiment [27]; 8.64 upbm affinity estimate (log intensity, higher = more binding, comparable within an allelic series) in experiment [28]; 13.3 upbm affinity estimate (log intensity, higher = more binding, comparable within an allelic series) in experiment [29].
Turning to ATTTACGA, the binding signal in [1] was 12.4 upbm affinity estimate (log intensity, higher = more binding, comparable within an allelic series); in experiment [30] it was 12.3 upbm affinity estimate (log intensity, higher = more binding, comparable within an allelic series); in experiment [8] it was 12.6 upbm affinity estimate (log intensity, higher = more binding, comparable within an allelic series); in [31], 10.9 upbm affinity estimate (log intensity, higher = more binding, comparable within an allelic series); in experiment [9], 12.4 upbm affinity estimate (log intensity, higher = more binding, comparable within an allelic series); in experiment [32], 12 upbm affinity estimate (log intensity, higher = more binding, comparable within an allelic series). The binding signal in experiment [4] was 11.8 upbm affinity estimate (log intensity, higher = more binding, comparable within an allelic series); in experiment [33] it was 11.8 upbm affinity estimate (log intensity, higher = more binding, comparable within an allelic series); in experiment [10], 10.9 upbm affinity estimate (log intensity, higher = more binding, comparable within an allelic series).
On to CTCGCGAG, for which the binding signal in [1] was 9.76 upbm affinity estimate (log intensity, higher = more binding, comparable within an allelic series); in [30], 10 upbm affinity estimate (log intensity, higher = more binding, comparable within an allelic series); in experiment [8], 9.82 upbm affinity estimate (log intensity, higher = more binding, comparable within an allelic series); in experiment [9], 9.78 upbm affinity estimate (log intensity, higher = more binding, comparable within an allelic series); in experiment [4], 10.1 upbm affinity estimate (log intensity, higher = more binding, comparable within an allelic series); in experiment [10], 9.89 upbm affinity estimate (log intensity, higher = more binding, comparable within an allelic series).
Take AAGATTAC: the binding signal was 10.2 upbm affinity estimate (log intensity, higher = more binding, comparable within an allelic series) in experiment [34]; 11.1 upbm affinity estimate (log intensity, higher = more binding, comparable within an allelic series) in experiment [35]; 10.4 upbm affinity estimate (log intensity, higher = more binding, comparable within an allelic series) in experiment [36].
For the sequence CACGATCA, the binding signal was 10.2 upbm affinity estimate (log intensity, higher = more binding, comparable within an allelic series) in experiment [34]; 11 upbm affinity estimate (log intensity, higher = more binding, comparable within an allelic series) in [35]; 10.3 upbm affinity estimate (log intensity, higher = more binding, comparable within an allelic series) in experiment [36].
Regarding TAAGATGA, the binding signal was 10.9 upbm affinity estimate (log intensity, higher = more binding, comparable within an allelic series) in [1]; 9.54 upbm affinity estimate (log intensity, higher = more binding, comparable within an allelic series) in [37]; 10.7 upbm affinity estimate (log intensity, higher = more binding, comparable within an allelic series) in experiment [8]; 8.17 upbm affinity estimate (log intensity, higher = more binding, comparable within an allelic series) in experiment [18]; 10.9 upbm affinity estimate (log intensity, higher = more binding, comparable within an allelic series) in [9]; 9.17 upbm affinity estimate (log intensity, higher = more binding, comparable within an allelic series) in [22]. The binding signal in experiment [10] is 10.2 upbm affinity estimate (log intensity, higher = more binding, comparable within an allelic series); in [28], 8.25 upbm affinity estimate (log intensity, higher = more binding, comparable within an allelic series); in experiment [38] it was 10.1 upbm affinity estimate (log intensity, higher = more binding, comparable within an allelic series).

For the origin of these results see publication PMC11006913.
